In PubChem BioAssay (Tox21):
Records with an inconclusive call do not appear. Values without a mark were called inactive. Calls follow the shape of the full dose curve.

These compounds were tested against Peroxisome proliferator-activated receptor gamma (Homo sapiens) (UniProt P37231) (assay: qHTS assay to identify small molecule antagonists of the peroxisome proliferator-activated receptor gamma (PPARg) signaling pathway (AID 743191; also: nearly all actives have a fitted effect of over 30% in size)). Settings: HEK293H PPARg-UAS-bla, beta-lactamase ratio, antagonist, 17 h; series mostly up to 62.6 µM; ratio activity, negative = inhibition: at the top concentration.
Chain of Peroxisome proliferator-activated receptor gamma (Homo sapiens) (P37231 whole entry, looked up): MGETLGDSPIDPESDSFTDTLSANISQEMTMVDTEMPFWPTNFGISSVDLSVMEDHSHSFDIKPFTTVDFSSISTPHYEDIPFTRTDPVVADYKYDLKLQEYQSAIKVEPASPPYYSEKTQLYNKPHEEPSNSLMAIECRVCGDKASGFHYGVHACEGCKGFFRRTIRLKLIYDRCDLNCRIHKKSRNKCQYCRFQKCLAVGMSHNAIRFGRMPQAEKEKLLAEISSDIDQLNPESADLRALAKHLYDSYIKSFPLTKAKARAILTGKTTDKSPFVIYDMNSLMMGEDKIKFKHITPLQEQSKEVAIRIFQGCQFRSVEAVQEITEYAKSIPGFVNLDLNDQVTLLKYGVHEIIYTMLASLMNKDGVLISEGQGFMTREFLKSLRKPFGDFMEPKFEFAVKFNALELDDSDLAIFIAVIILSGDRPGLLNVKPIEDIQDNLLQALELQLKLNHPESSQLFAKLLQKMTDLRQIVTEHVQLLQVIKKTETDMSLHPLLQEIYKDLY
Excerpt: U.S. Tox21 Program National Center for Advancing Translational Sciences [NCATS] NIH Chemical Genomics Center [NCGC] U.S. Environmental Protection Agency [EPA] National Institutes of Environmental Health Sciences [NIEHS] National Toxicology Program [NTP] U.S. Food and Drug Administration [FDA] Tox21 Assay Overview: The peroxisome proliferator-activated receptors (PPARs) are lipid-activated transcription factors of the nuclear receptor superfamily with three distinct subtypes namely PPAR alpha, PPAR delta (also called PPAR beta) and PPAR gamma (PPARg). All these subtypes heterodimerize with Retinoid X receptor (RXR) and these heterodimers regulate transcription of various genes. PPAR-gamma receptor (glitazone receptor) is involved in the regulation of glucose and lipid metabolism. To identify the compounds that inhibit PPAR-gamma signaling, GeneBLAzer PPAR gamma UAS-bla HEK293H cell line (Invitrogen, Carlsbad, CA, USA) containing a beta-lactamase reporter gene under control of an Upstream Activator Sequence (UAS) was used to screen the Tox21 compound library.
Tox21 Assay Protocol Summary: PPARg-bla cells were dispensed at 3000 cells/6uL/well in 1536-well black wall/clear bottom plates using a Multidrop Combi (Thermo Fisher Scientific, Waltham, MA) dispenser. After the assay plates were incubated at 37C and 5% CO2 for 5 h, 23 nL of compounds dissolved in DMSO, positive controls or DMSO only was transferred to the assay plate by a Pintool station (Kalypsys, San Diego, CA). The assay plates were incubated at 37C for 17 h. After 1 uL of LiveBLAzerTM B/G FRET substrate was added using a Bioraptr Flying Reagent Dispenser (FRD) workstation (Beckman Coulter, Indianapolis, IN, USA), the plates were incubated at room temperature for 1 h, and fluorescence intensity was measured by an Envision plate reader (PerkinElmer, Shelton, CT).
% is scaled to controls: 0 for no effect and ±100 for the full control effect.

SMILES | ratio activity, negative = inhibition
ICCc1ccccc1 | 12.8%
CCC(=O)Nc1ccc(O)cc1 | 1.26%
CC1CN(c2ccccc2)NC1=O (stereo not given) | -27.7%
C=CCCC=C | 0.0873% [at 81.1 µM]
NC/C=C/C(=O)O | -0.0273%
Clc1cccc(-c2cc(Cl)cc(Cl)c2)c1 | 3.36%
O=C1N(c2ccccc2)c2ccccc2C1(Cc1ccncc1)Cc1ccncc1 | -2.38%
COC(=O)/C=C(/C)N | 7.01%
CCc1nnc(NS(=O)(=O)c2ccc(N)cc2)s1 | 14%
Cc1cc(NS(=O)(=O)c2ccc(N)cc2)nc(C)n1 | 4.21%
CCOc1ccccc1N | -0.058%
CCCN(CCC)C(=O)C(CCC(=O)O)NC(=O)c1ccccc1 (stereo not given) | 4.23%
COc1ccccc1OCC(O)COC(N)=O (stereo not given) | 16%
CCN[C@H]1CN(CCCOC)S(=O)(=O)c2sc(S(N)(=O)=O)cc21 | 4.46%
CC(C)C(=O)OCC(C)(C)C(O)C(C)C (stereo not given) | -2.2% [at 81.1 µM]
CC/C=C\CCOC(=O)CCCCC | 14.5%
CC(=O)Nc1ccc(C)c(Cl)c1 | 11.2%
CC(C)OC(C)C | 1.78% [at 81.1 µM]
CCN(CC)CC1CCCCN1CC(=O)N1c2ccccc2C(=O)Nc2cccnc21 (stereo not given) | 0.76%
CCOc1ccc(NC(N)=O)cc1 | 0.569%

SMILES | ratio activity, negative = inhibition
NC(=O)Cc1cccc(C(=O)c2ccccc2)c1N | -2.08%
CCOC(=O)NCCC[Si](OCC)(OCC)OCC | 6.15%
C1CSCCS1 | 7.58%
CCN1CC(CCN2CCOCC2)C(c2ccccc2)(c2ccccc2)C1=O (stereo not given) | 0.465%
OCCN1CCN(CCO)CC1 | 1.54% [at 81.1 µM]
CNCCC(Oc1ccccc1OC)c1ccccc1 (stereo not given) | 6.83%
O=[N+]([O-])c1nccn1CO[C@@H](CO)[C@H](O)CO | -0.675%
CC(C)(C)c1ccc(OC(=O)c2ccccc2O)cc1 | 1.38%
CCCCCCCCCC/C=C/C#N | 23.6%
Nc1cccc(S(=O)(=O)O)c1 | 9.81%
CCCOCCC | -0.957%
CC(=O)O[C@H]1CC[C@@]2(C)C(=CC[C@@H]3[C@@H]2CC[C@]2(C)C(C(C)=O)=CC[C@@H]32)C1 | -2.32%
CC1(O)CSC(C)(O)CS1 (stereo not given) | 3.02%
CCCCNc1ccc(C(=O)OCCN(CC)CC)cc1 | -2.1%
CC(C)Nc1nc(N)nc(Cl)n1 | 0.461%
C=C(C)C(=O)OCCOP(=O)(O)O | 20.7% [at 81.1 µM]
O=c1[nH]cnc2c1ncn2[C@@H]1O[C@H](CO)[C@@H](O)[C@H]1O | 1.98%
CCCC1CCC(=O)O1 (stereo not given) | 4.67%
CCCNC(C)(C)COC(=O)c1ccccc1 | -9.4%
CCCCCCCCCCCCOCCOS(=O)(=O)O | -4.83%
